DT40 TDP1 CPT – growth inhibition of DT40 Tdp1-/-;hTDP1 cells with camptothecin (screen for TDP1 inhibitors); chicken DT40 Tdp1-/-;hTDP1 cells + 20 nM CPT, ATP luminescence, 48 h; hit rate 12% among 420,000; Potency, µM (doses to about 46.2 µM), for the others: at the top dose activity change, negative = growth inhibition, usual class: inhibitors; note: potency is the fitted concentration of half-maximal effect; nearly all actives have a fitted effect of over 55% in size
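Chicken DT40 Tdp1-/- cells complemented with human TDP1, 400 cells/well, exposed to compounds plus 20 nM camptothecin for at least 48 h at 37 C; viability read as ATP content by CellTiter-Glo luminescence.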
ALOX12 inh – ALOX12 (human) lipoxygenase inhibition | P18054 | purified 12hLO, xylenol orange hydroperoxide absorbance | Potency, µM (doses to about 108 µM), for the others: at the top dose activity change, negative = inhibition, hits mostly inhibitors | hit rate 1.1% among 580,000 | AID 1671190; note: potency is the fitted concentration of half-maximal effect
Target sequence (P18054 whole entry, looked up): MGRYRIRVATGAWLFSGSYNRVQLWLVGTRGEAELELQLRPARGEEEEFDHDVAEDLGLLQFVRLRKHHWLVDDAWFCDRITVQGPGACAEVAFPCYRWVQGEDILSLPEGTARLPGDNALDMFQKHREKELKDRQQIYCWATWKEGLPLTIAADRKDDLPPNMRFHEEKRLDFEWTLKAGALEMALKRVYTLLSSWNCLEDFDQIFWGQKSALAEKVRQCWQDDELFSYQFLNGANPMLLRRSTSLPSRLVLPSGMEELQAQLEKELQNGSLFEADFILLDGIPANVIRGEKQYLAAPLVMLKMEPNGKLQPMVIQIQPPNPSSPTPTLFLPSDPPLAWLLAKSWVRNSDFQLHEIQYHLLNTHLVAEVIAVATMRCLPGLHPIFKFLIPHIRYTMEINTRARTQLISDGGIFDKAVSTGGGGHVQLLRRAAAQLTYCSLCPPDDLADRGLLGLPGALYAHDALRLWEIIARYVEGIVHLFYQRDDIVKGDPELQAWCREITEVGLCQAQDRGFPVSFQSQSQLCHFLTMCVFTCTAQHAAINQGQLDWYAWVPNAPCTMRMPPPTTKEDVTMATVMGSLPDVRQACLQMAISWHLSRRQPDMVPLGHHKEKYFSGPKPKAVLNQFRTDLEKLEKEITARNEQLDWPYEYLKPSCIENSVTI
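Purified human 12hLO at 150 nM in 25 mM Hepes, 0.01% Triton X-100, pH 7.0, preincubated 15 min at room temperature with compound. Reaction started with 40 uM arachidonic acid, 30 min at room temperature. Hydroperoxide measured by Fe-xylenol orange, 573/405 nm absorbance ratio.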
IL1B secr inh – inflammasome signaling inhibition, IL-1 beta readout; THP-1 LPS/ATP IL-1B secretion, AlphaLISA, 16 h; active compounds read low; activity change, % at 57.5 µM; hit rate 4.7% among 360,000; AID 743279; in the data active = activity change below about -50%; inconclusive = mostly about -30% to -49%
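Secreted IL-1B measured by AlphaLISA bead assay after 16 h compound exposure of THP-1 cells; compounds (final up to 57.5 uM) added 1 h before LPS (250 ng/mL) and ATP (1.25 mM) stimulation; lower signal means less secretion.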
HT1080 IDH1KD tx – kills HT-1080 cells with IDH1 knockdown | HT-1080 IDH1 knockdown viability, ATP luminescence, 48 h | Potency, µM (doses to about 46.1 µM), for the others: at the highest dose activity, negative = toxicity, hits mostly cytotoxic | hit rate 2% among 360,000 | AID 686971;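 note: potency is the fitted concentration of half-maximal effect; 0% = DMSO wells and -100% = cell-free medium wells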
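% activity derives from luminescence (CellTiter-Glo), normalised to DMSO and no-cell wells. HT-1080-IDH1KD cells, 750/well, had 48 h compound exposure at 37 °C.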
HT1080-NT tox – kills 2HG-producing HT-1080-NT fibrosarcoma cells | HT-1080-NT fibrosarcoma viability, CellTiter-Glo ATP luminescence, 48 h | Potency, µM (doses to about 46.1 µM), inactives show at the top dose activity, negative = less viability, hits mostly cytotoxic | hit rate 1.6% among 360,000;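 note: NT is the 2HG producing partner of a matched IDH1 knockdown line; potency is the fitted concentration of half-maximal effect; 0% = DMSO-treated cells and -100% = media-only wells without cells; nearly all actives have a fitted effect of over 55% in size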
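Read-out is CellTiter-Glo luminescence after 10 minutes at room temperature, following 48 hours' compound treatment of HT-1080-NT cells (750 cells/well, RPMI, 5% FBS, 37 degrees C).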
TDP1 cell noCPT – qHTS for Inhibitors of human tyrosyl-DNA phosphodiesterase 1 (TDP1): qHTS in cells in absence of CPT. DT40 Tdp1-/- hTDP1 cells, no CPT, ATP luminescence, 48 h. Potency, µM (top dose mostly 46.2 µM), inactives show at the top dose activity change, negative = growth inhibition, actives largely listed as inhibitors. hit rate 15% among 420,000; note: potency is the fitted concentration of half-maximal effect; nearly all actives have a fitted effect of over 55% in size
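Compound effects on proliferation are scored in DT40 Tdp1-/-;hTDP1 cells in the absence of CPT. ATP levels (CellTiter-Glo luminescence) are recorded after a ≥48 hr, 37 °C incubation.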
Active calls of the source: *; ? = inconclusive; / = not tested or not shown; ! = not active in a repeat; [ ] = remark or other dose. Only a selection was taken, and hits are over-represented in it overall. Unless noted, calls come from the whole dose curve; as a rule, active = well fitted curve in the direction sought with a large enough effect; inconclusive = small, poorly fitted or top-dose-only effect, or another doubt; inactive = no such curve, though single readings can be large; an effect the other way counts as inactive or inconclusive. Unless noted, % is set by controls: 0 for no effect and ±100 for the full control effect.

SMILES | DT40 TDP1 CPT | ALOX12 inh | IL1B secr inh | HT1080 IDH1KD tx | HT1080-NT tox | TDP1 cell noCPT
O=S(Cc1cccc(Cl)c1)Cc1cccc(C(F)(F)F)c1 (stereo not given) | / | 49% | / | / | / | /
COc1ccc(-c2csc3ncnc(N4CCN(S(=O)(=O)c5cccc(C(F)(F)F)c5)CC4)c23)cc1 | ? | -23% | 30 | 4% | 5% | ?
CC(C)(C)C1CCc2c(sc(NC(=O)c3ccco3)c2C(N)=O)C1 (stereo not given) | ? | 25% | -22 | -13% | -1% | ?
CCc1nc(SCC(N)=O)c2c(=O)n(C)c(=O)n(C)c2n1 | 1% | 14%[57.4 µM] | -1 | 0% | -9% | -4%
O=C(Nc1ccc(-c2noc(-c3ccccc3F)n2)cc1)c1cccs1 | ? | 2% | -13 | -3% | 7% | ?
CC[C@@]12C(=O)N(c3cccc(Cl)c3)C(=O)N1[C@H](c1ccc(Br)cc1)[C@@H]1C(=O)N(C(C)(C)C)C(=O)[C@@H]12 | 26µM* | ? | -25 | -12% | -9% | 16µM*
O=S(=O)(NC1CCCCC1N1CCCCC1)c1ccccc1 (stereo not given) | 2% | -3% | -7 | 14% | 7% | 10%
COc1ccc(CN(C(=O)c2ccco2)c2ccc(C)c(C)c2)cc1 | ? | 1% | 23 | 21µM* | ? | ?
C/C(=N/Nc1nc(C)cc(-c2ccccc2)n1)c1ccco1 | 21µM* | -7% | -11 | ? | -6% | ?
CCC(NC(=O)c1ccc2nc(Cc3ccc(OC)cc3)oc2c1)c1ccncc1 (stereo not given) | 7.3µM* | 17% | -17 | 21µM* | ? | 3.7µM*
Cc1ccccc1CCNC(=O)c1ccc2c(c1)c(C)c(C)n2Cc1ccccc1 | 18µM* | -11% | / | / | / | ?
CC1(C)OC(=O)C2=C(C[C@@H](CCc3ccccc3)O[C@@H]2c2ccc(F)cc2)O1 | ? | 0% | 23 | -6% | -6% | 16µM*
N/C(Cc1ccc(Cl)cc1)=N\OC(=O)c1ccccc1 | ? | 13% | -20 | ? | ? | ?
Cc1cccc(N(C)S(=O)(=O)c2nnc(NC(=O)c3cccs3)s2)c1 | -6% | -18% | / | / | / | ?
COC(=O)c1c(NC(C)=O)sc2c1CCCC2 | -1% | -1% | 17 | -12% | -7% | ?
COc1ccc(C(=O)OCC(=O)Nc2ccccc2)c(C)c1 | / | 3% | / | / | / | /
CC(=O)N1c2ccc(S(=O)(=O)NCC3CCC(C(=O)Nc4ccc(C)c(C)c4)CC3)cc2CC1C (stereo not given) | 16µM* | -21% | / | / | / | 23µM*
CCCCn1c(-c2sccc2C)n[nH]c1=S | 8% | 40µM* | 30 | 5% | 8% | ?
COc1ccc(C(=O)N2CCC3(CC2)CC(O)CCO3)c(OC)c1 (stereo not given) | / | -15% | / | / | / | /
CCC(=O)Nc1ccc(N2CCN(C(=O)c3ccccc3C)CC2)cc1 | -20% | ? | -6 | 3% | 21% | -15%
Cc1cc(=O)n(C(C)C(=O)N2CCCc3ccccc32)c2c1c(C)nn2-c1ccccc1 (stereo not given) | 16µM* | -25% | / | / | / | ?
Cc1nn(-c2ccccc2)c(Cl)c1C(=O)NCCCCNC(=O)c1c(C)nn(-c2ccccc2)c1Cl | 4% | 14% | -14 | 1% | 1% | -5%
N#Cc1ccc2c(=O)n(-c3ccccc3)sc2c1 | 3.3µM* | 0.45µM* | 24 | -4% | 9% | 2.6µM*
Cc1ccc(S(=O)(=O)c2nnn3c2nc(NCc2cccs2)c2sccc23)cc1 | -4% | -17% | / | / | / | -26%
CC(NC(=O)c1ccccc1NC(=O)c1nsc2ccccc12)c1ccccc1 (stereo not given) | ? | -20% | / | / | / | ?
SMILES | DT40 TDP1 CPT | ALOX12 inh | IL1B secr inh | HT1080 IDH1KD tx | HT1080-NT tox | TDP1 cell noCPT
CC(C)(C)c1ccccc1NC(=S)NC1CCCCC1 | ? | 40µM* | 2 | -1% | 11% | 18µM*
COc1ccc(Br)cc1CNC(=O)c1ccc2c(c1)N(Cc1ccc(C)cc1)CCS2 | ? | -19% | / | / | / | ?
COc1ccccc1NC(=O)C1CCC(CNS(=O)(=O)c2ccc3c(c2)CC(C)N3C(C)=O)CC1 (stereo not given) | 10µM* | -26% | / | / | / | 10µM*
COc1ccc(-c2cc(C3CCN(c4ccc(C(C)=O)cc4[N+](=O)[O-])CC3)[nH]n2)cc1 | 5.8µM* | -16% | -71* | ? | ? | 5.2µM*
CC(C)Oc1cccc(-c2nnc(CCC(=O)N3CCC(Cc4ccccc4)CC3)c(=O)[nH]2)c1 | / | 35% | / | / | / | /
CC1CCCN(CC(=O)Nc2ccc(S(=O)(=O)N3C(C)CCCC3C)cc2)C1 (stereo not given) | ? | -29% | -20 | -11% | 0% | 16µM*
Cc1cc(C)cc(NC(=O)C2CCCN(C(=O)c3cnn(-c4ccccc4)c3-n3cccc3)C2)c1 (stereo not given) | 18µM* | ? | / | / | / | 18µM*
CCN(CC)CCNC(=O)c1c(OCCOC)cc(=O)n2c1CCOCC2 | / | 35% | / | / | / | /
Cc1ccc(-c2nnc(Nc3ccc(O)cc3)c3ccccc23)cc1S(=O)(=O)N1CCN(C)CC1 | ? | ? | / | / | / | 18µM*
O=C1C=C(Nc2ccccc2)c2ccccc2C1=O | 7.3µM* | -22% | 11 | 5.2µM* | ? | 4.6µM*
Cc1cc(N2CCN(c3ccc([N+](=O)[O-])c4cccnc34)CC2)c2ccccc2n1 | 8.2µM* | / | -94* | ? | ? | 5.8µM*
Cc1cc(C)nc(Nc2nc(C(N)c3ccccc3)cs2)n1 (stereo not given) | ? | 12% | ? | -22% | ? | ?
C=CCNC(=S)N1CCN(c2ncc(C(F)(F)F)cc2Cl)CC1 | ? | ? | -67* | -11% | -9% | ?
COc1ccc(OC)c2nc(-c3ccc4c(c3)OCO4)ccc12 | -1% | ? | 1 | -17% | -6% | -31%
CC(=O)N1CCc2nn(CC(=O)N3CCN(c4ccccc4F)CC3)c(=O)cc2C1 | / | 46% | / | / | / | /
Oc1cccc(C(Nc2nccs2)c2ccc3cccnc3c2O)c1 (stereo not given) | 3.7µM* | ? | -107* | 18µM* | 29µM* | 4.6µM*
CCOC(=O)C1CCCN(C(=O)Cn2ncc3c4ccccc4n(Cc4ccc(F)cc4)c3c2=O)C1 (stereo not given) | 23µM* | -3% | / | / | / | 15µM*
Cc1cccc(-c2c3c(=O)n(C)c(=O)n(C)c3cn2C2CCCCC2)c1 | ? | 0% | -1 | -1% | -12% | 16µM*

Screens as filed in PubChem.
